Tests used:
U-2932 [1] = assay: growth inhibition by drug alone (1 - RLU/untreated control) (fraction); higher = stronger inhibition; settings: 177Lu-lilotomab satetraxetan 0 ug/ml
Summary of the method: (§1)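 Compound doses on the pre-printed Selleck Cambridge Cancer Compound library plates were 10/100 nM for RIVA cells and 10/1,000 nM for U-2932 cells, seeded at 3,000 cells/well. Before seeding, cells were washed after 18 h with or without a radiolabelled anti-CD37 antibody conjugate (~600 MBq/mg; 0.5 µg/ml RIVA, 1 µg/ml U-2932). Growth inhibition was derived from RealTime-Glo luminescence relative to untreated no-drug control wells. Readings were taken daily starting on day 3, each after 1 h at 37°C, and each well's RLU was divided by the mean of 48 such wells per plate and subtracted from 1.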

U-2932 [2] = assay: growth inhibition by drug plus 177Lu-lilotomab satetraxetan (1 - RLU/untreated control) (fraction); higher = stronger inhibition; settings: 177Lu-lilotomab satetraxetan 1 ug/ml
Summary of the method: as §1

RIVA [3] = assay: as above; settings: 177Lu-lilotomab satetraxetan 0.5 ug/ml
Summary of the method: as §1

RIVA [4] = assay: growth inhibition by drug alone (1 - RLU/untreated control) (fraction); higher = stronger inhibition; settings: 177Lu-lilotomab satetraxetan 0 ug/ml
Summary of the method: as §1

Structure (SMILES) | growth inhibition by drug alone (U-2932 [1]; 10 nM, time (day): 3) | growth inhibition by drug alone (U-2932 [1]; 10 nM, time (day): 4) | growth inhibition by drug alone (U-2932 [1]; 10 nM, time (day): 5) | growth inhibition by drug alone (U-2932 [1]; 10 nM, time (day): 6) | growth inhibition by drug alone (U-2932 [1]; 1000 nM, time (day): 3) | growth inhibition by drug alone (U-2932 [1]; 1000 nM, time (day): 4) | growth inhibition by drug alone (U-2932 [1]; 1000 nM, time (day): 5) | growth inhibition by drug alone (U-2932 [1]; 1000 nM, time (day): 6) | growth inhibition by drug plus 177Lu-lilotomab satetraxetan (U-2932 [2]; 10 nM, time (day): 3) | growth inhibition by drug plus 177Lu-lilotomab satetraxetan (U-2932 [2]; 10 nM, time (day): 4) | growth inhibition by drug plus 177Lu-lilotomab satetraxetan (U-2932 [2]; 10 nM, time (day): 5) | growth inhibition by drug plus 177Lu-lilotomab satetraxetan (U-2932 [2]; 10 nM, time (day): 6) | growth inhibition by drug plus 177Lu-lilotomab satetraxetan (U-2932 [2]; 1000 nM, time (day): 3) | growth inhibition by drug plus 177Lu-lilotomab satetraxetan (U-2932 [2]; 1000 nM, time (day): 4) | growth inhibition by drug plus 177Lu-lilotomab satetraxetan (U-2932 [2]; 1000 nM, time (day): 5) | growth inhibition by drug plus 177Lu-lilotomab satetraxetan (U-2932 [2]; 1000 nM, time (day): 6) | growth inhibition by drug plus 177Lu-lilotomab satetraxetan (RIVA [3]; 10 nM, time (day): 3) | growth inhibition by drug plus 177Lu-lilotomab satetraxetan (RIVA [3]; 10 nM, time (day): 4) | growth inhibition by drug plus 177Lu-lilotomab satetraxetan (RIVA [3]; 10 nM, time (day): 5) | growth inhibition by drug plus 177Lu-lilotomab satetraxetan (RIVA [3]; 10 nM, time (day): 6) | growth inhibition by drug plus 177Lu-lilotomab satetraxetan (RIVA [3]; 100 nM, time (day): 3) | growth inhibition by drug plus 177Lu-lilotomab satetraxetan (RIVA [3]; 100 nM, time (day): 4) | growth inhibition by drug plus 177Lu-lilotomab satetraxetan (RIVA [3]; 100 nM, time (day): 5) | growth inhibition by drug plus 177Lu-lilotomab satetraxetan (RIVA [3]; 100 nM, time (day): 6) | growth inhibition by drug alone (RIVA [4]; 10 nM, time (day): 3) | growth inhibition by drug alone (RIVA [4]; 10 nM, time (day): 4) | growth inhibition by drug alone (RIVA [4]; 10 nM, time (day): 5) | growth inhibition by drug alone (RIVA [4]; 10 nM, time (day): 6) | growth inhibition by drug alone (RIVA [4]; 100 nM, time (day): 3) | growth inhibition by drug alone (RIVA [4]; 100 nM, time (day): 4) | growth inhibition by drug alone (RIVA [4]; 100 nM, time (day): 5) | growth inhibition by drug alone (RIVA [4]; 100 nM, time (day): 6)
Cc1oc(S(=O)(=O)N2CCCCC2)cc1NC(=O)Nc1ccccc1 | 0.104 | 0.0184 | -0.0595 | -0.0798 | -0.0127 | 0.0108 | -0.117 | -0.249 | 0.0412 | 0.101 | 0.11 | 0.174 | -0.0876 | 0.0154 | -0.000234 | 0.0155 | 0.422 | 0.557 | 0.585 | 0.576 | 0.511 | 0.598 | 0.601 | 0.574 |  |  |  |  |  |  |  | 
CC(=O)Nc1nc(C)c(-c2ccc(Cl)c(S(=O)(=O)NCCO)c2)s1 | 0.075 | 0.0569 | 0.00221 | -0.159 | 0.302 | 0.29 | 0.248 | 0.307 | -0.0326 | 0.00318 | 0.0521 | 0.103 | 0.423 | 0.467 | 0.424 | 0.489 | 0.348 | 0.493 | 0.527 | 0.549 | 0.317 | 0.471 | 0.448 | 0.434 |  |  |  |  |  |  |  | 
CCC(=O)N1CCN(c2ccc(-n3c(=O)ccc4cnc5ccc(-c6cnc7ccccc7c6)cc5c43)cc2C(F)(F)F)CC1 [Torin 1] | 0.203 | 0.128 | 0.0048 | -0.022 | 0.9 | 0.883 | 0.866 | 0.87 | 0.168 | 0.161 | 0.208 | 0.242 | 0.904 | 0.878 | 0.875 | 0.879 | 0.556 | 0.599 | 0.631 | 0.621 | 0.595 | 0.604 | 0.565 | 0.531 |  |  |  |  |  |  |  | 
CC(C)c1onc(-c2c(Cl)cccc2Cl)c1COc1ccc(/C=C/c2cccc(C(=O)O)c2)c(Cl)c1 | 0.0964 | 0.0881 | 0.0536 | 0.0511 | -0.008 | 0.0242 | -0.0241 | -0.208 | 0.0329 | 0.0686 | 0.0726 | 0.0791 | -0.0283 | 0.0526 | 0.0247 | 0.0113 | 0.473 | 0.542 | 0.562 | 0.583 | 0.522 | 0.552 | 0.554 | 0.538 |  |  |  |  |  |  |  | 
CC(C)(C#N)c1cc(Cn2cncn2)cc(C(C)(C)C#N)c1 [Anastrozole] | 0.105 | 0.0583 | 0.0212 | -0.021 | 0.0109 | 0.046 | -0.0146 | -0.259 | 0.0156 | 0.039 | 0.0695 | 0.0754 | -0.103 | 0.0124 | -0.0136 | -0.0141 | 0.481 | 0.583 | 0.593 | 0.583 | 0.423 | 0.506 | 0.523 | 0.499 | 0.0128 | -0.01 | -0.0521 | -0.213 | -0.0495 | -0.0262 | -0.0644 | -0.17
CC(c1cc2ccccc2s1)N(O)C(N)=O (stereo unspecified) [Zileuton] | 0.0373 | 0.016 | -0.0853 | -0.151 | -0.0669 | -0.0105 | -0.0851 | -0.12 | -0.00999 | 0.00112 | 0.025 | 0.0355 | -0.0574 | 0.0263 | -0.0233 | 0.0666 | 0.389 | 0.507 | 0.537 | 0.547 | 0.4 | 0.496 | 0.496 | 0.482 |  |  |  |  |  |  |  | 
COc1cc2nccc(Oc3ccc(NC(=O)NC4CC4)c(Cl)c3)c2cc1C(N)=O [E7080 (Lenvatinib)] | -0.0768 | -0.0782 | -0.0262 | 0.0583 | -0.0598 | -0.0139 | -0.0471 | 0.0893 | -0.0798 | -0.0346 | 0.0178 | 0.0795 | -0.0775 | 0.00296 | 0.0372 | 0.201 | 0.331 | 0.478 | 0.485 | 0.496 | 0.364 | 0.44 | 0.454 | 0.461 |  |  |  |  |  |  |  | 
Nc1cc(C(F)(F)F)c(-c2cc(N3CCOCC3)nc(N3CCOCC3)n2)cn1 | -0.0505 | -0.0268 | -0.042 | 0.0241 | 0.632 | 0.62 | 0.563 | 0.519 | -0.138 | -0.0899 | -0.0958 | -0.0143 | 0.508 | 0.421 | 0.403 | 0.455 | 0.268 | 0.424 | 0.461 | 0.48 | 0.33 | 0.394 | 0.402 | 0.384 | -0.24 | -0.261 | -0.283 | -0.377 | -0.244 | -0.324 | -0.245 | -0.359
Cc1c(C(=O)Nc2ccc(N3C[C@@H](C)O[C@@H](C)C3)nc2)cccc1-c1ccc(OC(F)(F)F)cc1 [LDE225 (NVP-LDE225, Erismodegib)] | 0.0297 | 0.0258 | -0.0417 | -0.121 | -0.0141 | 0.0478 | 0.023 | -0.177 | 0.00969 | 0.0196 | 0.033 | 0.15 | -0.0204 | 0.153 | 0.159 | 0.189 | 0.366 | 0.504 | 0.517 | 0.547 | 0.384 | 0.483 | 0.482 | 0.47 |  |  |  |  |  |  |  | 
Cc1ccc(-c2cc(C(F)(F)F)nn2-c2ccc(S(N)(=O)=O)cc2)cc1 [Celecoxib] | -0.0761 | -0.0572 | -0.00842 | 0.0336 | -0.0323 | -0.0104 | -0.0383 | -0.0538 | -0.0503 | -0.0256 | 0.0111 | 0.161 | -0.109 | -0.0274 | 0.00456 | 0.0432 | 0.337 | 0.477 | 0.505 | 0.512 | 0.373 | 0.448 | 0.453 | 0.425 |  |  |  |  |  |  |  | 
